18 molecules from PubChem BioAssay (NCATS) can be followed below.

Results filed as inconclusive are left out. Unmarked numbers belong to inactive results. Calls of active or inactive are those of the source. Calls come from the whole dose curve; as a rule, active = well fitted curve in the direction sought with a large enough effect; inconclusive = small, poorly fitted or top-dose-only effect, or another doubt; inactive = no such curve, though single readings can be large; an effect the other way counts as inactive or inconclusive.

Test [1] has as its target Rap guanine nucleotide exchange factor 3 (Homo sapiens) (UniProt O95398). Description: Confirmatory qHTS for antagonist of cAMP-regulated guanine nucleotide exchange factor 3 (EPAC1) (AID 1645880). Note: nearly all actives have a fitted effect of over 55% in size. Note: potency is the fitted concentration of half-maximal effect. The method, boiled down: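 Nucleotide exchange uses 100 nM EPAC1, 250 nM RAP1B-BODIPY-GDP and 50 uM GDP, with compounds in a concentration-titration series. After 5 min at room temperature, fluorescence (480 nm ex/540 nm em) is read every 5 min for 30 min. Data are normalized to control ATA and DMSO.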

The target is the same in test [2]. Description: Confirmatory qHTS for agonist of cAMP-regulated guanine nucleotide exchange factor 3 (EPAC1) (AID 1645881).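 Note: EPAC1 catalysed release of BODIPY-GDP from Rap1B seen as fluorescence loss; 100% = effect of cAMP agonist control; nearly all actives have a fitted effect of over 75% in size.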 For orientation: Quantitative high-throughput screening tests each substance at several concentrations.
Test [3] addresses Rap guanine nucleotide exchange factor 4 (Homo sapiens) (UniProt Q8WZA2). Description: Confirmatory qHTS for agonist of cAMP-regulated guanine nucleotide exchange factor 4 (EPAC2) (AID 1645884).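 Note: nucleotide exchange releases bodipy-GDP from Rap1 and this lowers its fluorescence; % is set by controls: 0 for no effect and ±100 for the full control effect; nearly all actives have a fitted effect of over 65% in size.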
The target is the same in test [4]. Description: Confirmatory qHTS for antagonist of cAMP-regulated guanine nucleotide exchange factor 4 (EPAC2) (AID 1645885). For activity change, negative = inhibition: % is set by controls: 0 for no effect and ±100 for the full control effect. Note: nearly all actives have a fitted effect of over 25% in size. Note: potency is the fitted concentration of half-maximal effect.
In test [5] the target is Rap guanine nucleotide exchange factor 3 (Homo sapiens) (UniProt O95398). In words: Counterscreen qHTS for antagonist of cAMP-regulated guanine nucleotide exchange factor 3 (EPAC1) (AID 1645888).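 Note: fluorescence loss as bound BODIPY-GDP is released from Rap1B; % of control where 0% means no effect.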 The method, boiled down: (§1)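 Rap1B–BODIPY-GDP (250 nM) with 50 uM GDP; compounds pin-transferred to 9.74 nM–152 uM final (activator) or from 7.32 nM upwards (inhibitor). Fluorescence Ex/Em 480/540 nm read at 5 and 30 min, then after adding cAMP or buffer, at room temperature.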
For orientation: A counterscreen serves to expose hits that act by an unwanted route or on another target.

The target is the same in test [6]. Description: Counterscreen qHTS for agonist of cAMP-regulated guanine nucleotide exchange factor 3 (EPAC1) (AID 1645889). Note: % of control where 0% means no effect; nearly all actives have a fitted effect of over 40% in size. The method, boiled down:
as §1

Sequence of Rap guanine nucleotide exchange factor 4 (Homo sapiens) (Q8WZA2 whole entry, looked up): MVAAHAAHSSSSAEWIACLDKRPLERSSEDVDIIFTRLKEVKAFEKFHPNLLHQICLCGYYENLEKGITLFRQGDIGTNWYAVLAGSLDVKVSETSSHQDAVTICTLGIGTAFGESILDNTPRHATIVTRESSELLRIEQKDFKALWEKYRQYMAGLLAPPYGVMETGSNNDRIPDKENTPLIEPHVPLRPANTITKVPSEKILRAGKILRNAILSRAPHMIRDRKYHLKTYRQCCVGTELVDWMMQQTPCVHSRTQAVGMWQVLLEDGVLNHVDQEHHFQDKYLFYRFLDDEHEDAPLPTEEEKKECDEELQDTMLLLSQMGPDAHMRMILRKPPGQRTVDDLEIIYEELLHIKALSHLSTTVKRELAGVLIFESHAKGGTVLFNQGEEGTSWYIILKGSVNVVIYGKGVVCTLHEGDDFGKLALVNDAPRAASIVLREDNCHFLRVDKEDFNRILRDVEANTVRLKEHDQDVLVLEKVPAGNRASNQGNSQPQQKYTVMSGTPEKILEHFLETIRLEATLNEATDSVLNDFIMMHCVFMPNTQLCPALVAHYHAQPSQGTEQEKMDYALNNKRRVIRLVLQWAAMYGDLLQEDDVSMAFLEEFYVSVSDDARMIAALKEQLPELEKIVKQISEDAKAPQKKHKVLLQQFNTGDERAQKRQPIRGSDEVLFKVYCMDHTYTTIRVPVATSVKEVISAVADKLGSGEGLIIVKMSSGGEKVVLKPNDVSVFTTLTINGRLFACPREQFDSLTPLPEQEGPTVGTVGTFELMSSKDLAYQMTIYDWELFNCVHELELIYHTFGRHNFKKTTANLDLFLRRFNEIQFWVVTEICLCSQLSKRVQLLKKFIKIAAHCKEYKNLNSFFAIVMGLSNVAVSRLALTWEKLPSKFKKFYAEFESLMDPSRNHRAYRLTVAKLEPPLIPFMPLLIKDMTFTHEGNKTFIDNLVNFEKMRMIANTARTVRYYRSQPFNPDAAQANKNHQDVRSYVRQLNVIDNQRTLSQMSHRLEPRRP
Sequence of Rap guanine nucleotide exchange factor 3 (Homo sapiens) (O95398 whole entry, looked up): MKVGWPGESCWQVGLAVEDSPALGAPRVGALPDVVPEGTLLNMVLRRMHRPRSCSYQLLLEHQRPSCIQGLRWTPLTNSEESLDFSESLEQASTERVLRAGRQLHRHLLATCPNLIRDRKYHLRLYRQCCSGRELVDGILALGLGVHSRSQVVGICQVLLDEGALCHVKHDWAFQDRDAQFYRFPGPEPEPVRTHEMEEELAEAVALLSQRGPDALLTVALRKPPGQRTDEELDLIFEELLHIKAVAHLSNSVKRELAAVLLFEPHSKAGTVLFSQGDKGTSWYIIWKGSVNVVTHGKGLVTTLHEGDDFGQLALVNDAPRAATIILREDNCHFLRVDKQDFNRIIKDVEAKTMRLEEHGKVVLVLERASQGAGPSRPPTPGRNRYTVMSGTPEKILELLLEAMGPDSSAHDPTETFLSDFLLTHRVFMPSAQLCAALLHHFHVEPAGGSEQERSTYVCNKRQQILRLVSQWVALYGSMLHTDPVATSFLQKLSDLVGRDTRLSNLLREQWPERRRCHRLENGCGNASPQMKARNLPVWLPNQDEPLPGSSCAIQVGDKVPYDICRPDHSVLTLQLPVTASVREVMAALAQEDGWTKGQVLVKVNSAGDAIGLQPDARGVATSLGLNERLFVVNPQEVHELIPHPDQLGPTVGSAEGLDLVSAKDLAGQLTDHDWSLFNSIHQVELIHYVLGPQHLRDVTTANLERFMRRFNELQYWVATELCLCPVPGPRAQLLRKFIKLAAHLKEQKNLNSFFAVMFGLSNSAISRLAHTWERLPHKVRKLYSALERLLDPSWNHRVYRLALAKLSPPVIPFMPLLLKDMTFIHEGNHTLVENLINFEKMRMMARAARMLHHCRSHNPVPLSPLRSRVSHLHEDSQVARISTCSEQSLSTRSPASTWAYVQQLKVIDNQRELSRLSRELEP

As for `O=C1O/C(=C/c2ccccc2)N=C1c1ccccc1`, the Potency entry in test [1], in test [2], in test [3], in test [4], in test [5] and in test [6] was “inactive” each time.
Turning to `CCS(=O)(=O)N1CCCC(C(=O)NCCCN(C)Cc2ccccc2)C1` (stereo not drawn), the Potency entry in test [1], in test [2], in test [3], in test [4], in test [5] and in test [6] was “inactive” throughout.
For the molecule `CCCCN1C(=O)C(C(=O)OCc2ccccc2)CC2=C1CCCC2=O` (stereo not drawn), the Potency result in test [1], in test [2], in test [3], in test [4], in test [5] and in test [6] was “inactive” in each case.
`O=C(CSc1nc2c([nH]c3ccccc32)c(=O)n1-c1ccccc1F)Nc1cccc(Cl)c1`: the Potency result in test [1], in test [2], in test [3], in test [4], in test [5] and in test [6] was “inactive” throughout.
In the case of `O=C(O)C(c1ccccc1)N1C(=O)/C(=C\c2ccc(-c3ccccc3Cl)o2)SC1=S` (stereo not drawn), the Potency entry in test [1], in test [2], in test [3], in test [4], in test [5] and in test [6] was “inactive” each time.
On to `CCC/C(=C1/c2ccccc2C(=O)N1c1ccccc1)c1cnc(OC)nc1`, for which the Potency entry in test [1], in test [2], in test [3], in test [5] and in test [6] was “inactive” each time. In test [4], the Potency was 37.9 µM (active).
As to `COc1ccccc1CNC(=O)CCCn1nc(C)c2c(C)n(-c3ccc(C)cc3)nc2c1=O`, the Potency entry in test [1], in test [2], in test [3], in test [5] and in test [6] was “inactive” in each case. The outcome in test [4] was “inactive [at 12.7 µM]”.
For the molecule `CCCCSc1nc2c(c(=O)n1CC)SC(C)C2` (stereo not drawn), the Potency result in test [1], in test [2] and in test [4] was “inactive” each time. The activation in test [3] is -4.2% [at 17.1 µM, percent relative to cAMP agonist control]; in test [6], 5.23% [at 30.8 µM]. Further, in test [5], the activity change, negative = inhibition is 2.79% [at 30.8 µM].
Take `CC1CCCN(CC(=O)Nc2cc(Cl)ccc2Oc2ccccc2)C1` (stereo not drawn): the Potency entry in test [1], in test [2], in test [3], in test [4], in test [5] and in test [6] was “inactive” each time.
As for `CC(C)OC(=O)NC(c1ccccc1)C(Cl)(Cl)Cl` (stereo not drawn), the Potency result in test [1], in test [2] and in test [4] was “inactive” throughout. Further, the activation is 4.21% [at 17.1 µM, percent relative to cAMP agonist control] in test [3] and 7.19% [at 30.8 µM] in test [6]. Further, in test [5], the activity change, negative = inhibition was -2.25% [at 30.8 µM].
`C=CCN(CC=C)Cc1cc(=O)oc2ccc3ccccc3c12`: the Potency entry in test [1], in test [2] and in test [4] was “inactive” throughout. The activation in test [3] is -1.79% [at 17.1 µM, percent relative to cAMP agonist control]; in test [6], 4.33% [at 30.8 µM]. The activity change, negative = inhibition in test [5] was -12.3% [at 30.8 µM].
With `Cc1ccccc1N(CC(=O)NC1CCCC1)C(=O)c1csnn1`, the Potency entry in test [1], in test [2] and in test [4] was “inactive” in each case. Besides, the activation in test [3] was -0.443% [at 17.1 µM, percent relative to cAMP agonist control]; in test [6], -0.253% [at 30.8 µM]. In test [5], the activity change, negative = inhibition is -9.99% [at 30.8 µM].
Consider `CN(C)CCCN(C(=O)COc1ccc(Cl)cc1)c1nc2cc3c(cc2s1)OCCO3`, for which the Potency entry in test [1], in test [2], in test [3], in test [4], in test [5] and in test [6] was “inactive” throughout.
For `CC(C)(C)[C@H](N)C(=O)N[C@H]1CCC2C3CC=C4C[C@@H](O)CC[C@]4(C)C3CC[C@@]21C` (stereo partly drawn), the Potency entry in test [1], in test [2] and in test [4] was “inactive” each time. Moreover, the activation in test [3] is 3.5% [at 17.1 µM, percent relative to cAMP agonist control]; in test [6], 31.4% [at 30.8 µM]. The activity change, negative = inhibition in test [5] was -9.07% [at 30.8 µM].
As for `CCOc1ccc(CCNC(=O)c2cccc(S(=O)(=O)N3CCCCC3)c2)cc1OCC`, the Potency entry in test [1], in test [2], in test [3], in test [4], in test [5] and in test [6] was “inactive” in each case.
For `O=C(COc1ccccc1Br)NCCC1=CCCCC1`, the Potency entry in test [1], in test [2] and in test [4] was “inactive” throughout. Further, the activation is 11.2% [at 17.1 µM, percent relative to cAMP agonist control] in test [3] and 20.5% [at 30.8 µM] in test [6]. The activity change, negative = inhibition in test [5] was -17.9% [at 30.8 µM].
On to `O=C(O)c1cccc(NC(=O)c2cn(-c3ccccc3)nc2-c2cc3ccccc3o2)c1`, for which the Potency in test [1] is 50.1 µM (active). Moreover, the Potency result in test [2] and in test [4] was “inactive” throughout. For the same molecule, the activation in test [3] was 0.161% [at 17.1 µM, percent relative to cAMP agonist control]; in test [6], 16.8% [at 30.8 µM]. The activity change, negative = inhibition in test [5] is -4.75% [at 30.8 µM].
With `Cc1ccc2[nH]cc(C(c3ccccc3)c3cccs3)c2c1` (stereo not drawn), the Potency entry in test [1], in test [2], in test [3], in test [5] and in test [6] was “inactive” throughout. Moreover, in test [4], the outcome is “inactive [at 12.7 µM]”.
